Here are results for two molecules from PubChem BioAssay AID2283218 (EPA ToxCast).

Active and inactive are the calls of the source. Rule for the calls: active = hit-call score of the fitted dose curve at least 0.9, where 1 is the maximum; inactive = score below 0.9.

Sequence of human Zeta Chain of T Cell Receptor Associated Protein Kinase 70 (ZAP70), ZAP70 (gene 7535) (P43403 whole entry, looked up): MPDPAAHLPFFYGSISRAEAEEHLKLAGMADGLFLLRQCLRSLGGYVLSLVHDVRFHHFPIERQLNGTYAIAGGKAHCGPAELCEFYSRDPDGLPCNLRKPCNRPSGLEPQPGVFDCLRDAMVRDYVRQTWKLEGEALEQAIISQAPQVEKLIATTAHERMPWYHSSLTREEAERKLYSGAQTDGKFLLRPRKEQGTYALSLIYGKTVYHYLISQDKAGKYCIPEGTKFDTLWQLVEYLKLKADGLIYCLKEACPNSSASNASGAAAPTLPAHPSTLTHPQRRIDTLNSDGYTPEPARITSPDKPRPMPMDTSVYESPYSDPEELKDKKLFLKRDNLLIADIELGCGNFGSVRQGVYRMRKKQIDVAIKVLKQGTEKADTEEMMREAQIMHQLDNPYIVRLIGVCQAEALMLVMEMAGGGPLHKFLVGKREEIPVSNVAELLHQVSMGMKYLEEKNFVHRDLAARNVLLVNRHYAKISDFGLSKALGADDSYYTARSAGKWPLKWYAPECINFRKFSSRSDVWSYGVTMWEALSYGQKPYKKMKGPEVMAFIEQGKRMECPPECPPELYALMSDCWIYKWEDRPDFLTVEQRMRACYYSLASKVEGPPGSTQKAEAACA

The assay deals with human Zeta Chain of T Cell Receptor Associated Protein Kinase 70 (ZAP70), ZAP70 (gene 7535) (UniProt P43403). As to the kind of experiment: NVS_ENZ_hZAP70: NovaScreen (NVS) Enzymatic Assay for human Zeta Chain of T Cell Receptor Associated Protein Kinase 70 (ZAP70). The method, then:
NVS_ENZ_hZAP70 is a biochemical, single-readout assay that uses extracted gene-proteins in a cell-free assay. Measurements were taken 0 hour after chemical dosing in a 96-well plate.NVS_ENZ_hZAP70 is one of one assay component(s) measured or calculated from the NVS_ENZ_hZAP70 assay. It is designed to make measurements of enzyme activity, a form of enzyme reporter, as detected with fluorescence intensity signals by Fluorescence and electrophoretic mobility shift technology.Data from the assay component NVS_ENZ_hZAP70 was analyzed into 1 assay endpoint. This assay endpoint, NVS_ENZ_hZAP70, was analyzed in the positive analysis fitting direction relative to DMSO as the negative control and baseline of activity. Using a type of enzyme reporter, loss-of-signal activity can be used to understand changes in the enzymatic activity as they relate to the gene ZAP70. Furthermore, this assay endpoint can be referred to as a primary readout, because this assay has produced multiple assay endpoints where this one serves a enzymatic activity function. To generalize the intended target to other relatable targets, this assay endpoint is annotated to the kinase intended target family, where the subfamily is non-receptor tyrosine kinase. […]
On to `O=C(O)C(F)(F)C(F)(F)C(F)(F)C(F)(F)C(F)(F)C(F)(F)C(F)(F)F`, for which the molecule was called inactive.
Turning to `O=S(=O)(O)C(F)(F)C(F)(F)C(F)(F)C(F)(F)C(F)(F)C(F)(F)C(F)(F)C(F)(F)F`, the AC50 was 12.3 µM (active).

For orientation: AC50 means the concentration giving half of the maximal activity seen.
